Experimental data taken from PubChem BioAssay (NCI).
About 83,000 compounds went through this panel and 20% of them were active in at least one assay; those are over-represented in the sample as a whole.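 Single-dose data. Exposure time 48 hours. Values below 10 considered active.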 A number with no mark means an inactive call. The source made the active and inactive calls.

system: SR leukemia; assay: NCI-60 one-dose screen, 48 h (100 = growth as untreated, 0 = no growth, -100 = all killed); conditions: 10 µM unless noted

SMILES	growth
Cc1cc(=O)oc2cc(Oc3nc(-c4ccccc4)cn4c(-c5ccccc5)cnc34)ccc12	54.5%
Cc1ccc2c(n1)C[C@H](C(C)(C)O)CC[C@H]2C	107%
Nc1nc(N)c2c(n1)NC(c1cccc(Nc3ccnc4cc(C(F)(F)F)ccc34)c1)CC(c1ccc(Cl)cc1)=N2 (stereo not given)	3.26% (active)
C(CCCSC1=NCCN1)CCSC1=NCCN1	95.9%
O=S(=O)(Nc1ccc(Br)cc1)c1ccc(-c2cnc(C3CC3)o2)cc1	12.7%
Nc1n[nH]c2cccc(C#Cc3cccc(C(=O)Nc4ccc(Cl)c(C(F)(F)F)c4)c3)c12	56%
NC(=N\N=C/c1ccc(Cl)cc1Cl)/C(N)=N\N=C/c1ccc(Cl)cc1Cl	51.1%
COc1cc(C(=O)/C=C/c2c(-c3cccs3)nc3sc(C)cn23)cc(OC)c1OC	4.77% (active)
Nc1nc(=O)n([C@H]2CC=C(CO)O2)cc1F	86.1%
COc1ccc(Nc2nccc(Nc3ccc4[nH]ncc4c3)n2)cc1	4.38% (active)
Cc1[nH]c(C(=O)Nc2ccccc2OC2CCNC2)c(Cl)c1Cl (stereo not given)	0.45% (active)
CCN1CCN(CCOc2ccc(CNc3ccc4nc(CCC5CCCCC5)[nH]c4c3)cc2)CC1	31.5%
O=C1NCCS(=O)(=O)/C1=C\C=C\c1cccc(C(F)(F)F)c1	6.61% (active)
CCCCCCCCCCCCCC[n+]1ccc2c(C)c3c(c(C)c2c1)c1cc(O)ccc1n3CC	-52.5% (active)
CCCc1cc(CCC)n2nc(N)nc2n1	109%
